Screening data as filed in PubChem.
Most compounds without a hit are left out; they make up all but 17% or so of the library.
DT40 TDP1 no CPT – qHTS for Inhibitors of human tyrosyl-DNA phosphodiesterase 1 (TDP1): qHTS in cells in absence of CPT; DT40 Tdp1-/- hTDP1 cells, no CPT, ATP luminescence, 48 h; AID 686978, 2013; hit rate 15% among 420,000; Potency, µM (series often up to 46.2 µM), hits mostly inhibitors; also: nearly all actives have a fitted effect of over 55% in size
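DT40 Tdp1-/-;hTDP1 cells, no CPT (DMSO vehicle only), 400 cells/well; compounds pin-transferred; ≥48 hr, 37 °C; CellTiter-Glo 30 min RT dark, luminescence read.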
TGFb SMAD3 inh – TGF-b pathway inhibition. HepG2 CAGA-GFP TGF-b/SMAD3 reporter, GFP fluorescence, 18 h; TGF-beta stimulated, 500 pg/mL final. Potency, µM (titrated, usually from 46.1 µM), hits mostly inhibitors. hit rate 1.2% among 410,000; also: nearly all actives have a fitted effect of over 65% in size
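HEPG2 CAGA-GFP reporter cells (1000/well, DMEM with 1% FBS) received compounds, then recombinant TGF-beta at 500 pg/mL final for 18 hours at 37 degrees C. Per-cell GFP summed per well was normalised to unstimulated and stimulated DMSO controls before curve fitting.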
HepG2 viability – kills HepG2 cells in TGF-b inhibitor counter-screen; HepG2 CAGA-GFP viability, ATP luminescence, 18 h; Potency, µM (doses to about 46.1 µM), usual class: cytotoxic; hit rate 0.76% among 410,000; AID 588856
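HepG2 CAGA-GFP cells (1000/well, DMEM with 1% FBS) received compound, then TGF-beta at 500 pg/mL final, and were incubated 18 hours at 37 degrees C. Viability was read by CellTiter-Glo luminescence. Media-only wells were set as complete cell-killing and DMSO as no toxicity.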
ATXN2 expr inh – ATXN2 expression inhibition. hit rate 0.72% among 360,000. Potency, µM (highest dose often 57 µM), actives largely listed as inhibitors. AID 1745845. HEK-293 ATXN2-luciferase reporter, luminescence, 24 h; also: nearly all actives have a fitted effect of over 55% in size
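qHTS (up to 57 uM final) was run with 24 h compound exposure of reporter cells at 37 °C. Each well was multiplexed: SteadyGlo luminescence measured ATXN2-luciferase expression after a fluorogenic Gly-Phe-AFC viability readout (25 uM final).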
S2 tox – reduces viability in counter-screen for ATXN expression inhibitors | S2 cells (HEK-293 line with an ATXN2-luciferase reporter) viability, CellTiter-Fluor protease fluorescence, 24 h | Potency, µM (series often up to 56.7 µM), most hits filed as cytotoxic | hit rate 0.49% among 400,000; also: nearly all actives have a fitted effect of over 40% in size
DT40 TDP1 CPT – DT40-hTDP1 cell growth loss with CPT; chicken DT40 Tdp1-/-;hTDP1 cells + 20 nM CPT, ATP luminescence, 48 h; Potency, µM (highest dose often 46.2 µM), actives largely listed as inhibitors; hit rate 12% among 420,000; AID 686979; also: nearly all actives have a fitted effect of over 55% in size
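Chicken DT40 Tdp1-/- cells complemented with human TDP1, 400 cells/well, exposed to compounds plus 20 nM camptothecin for at least 48 h at 37 C; viability read as ATP content by CellTiter-Glo luminescence.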
Hits are given with their value; – = inactive; ? = inconclusive; · = not tested or not shown; [ ] = remark or other dose. Calls follow the shape of the dose curve; as a rule, active = well fitted curve in the direction sought with a large enough effect; inconclusive = small, poorly fitted or top-dose-only effect, or another doubt; inactive = no such curve, though single readings can be large; an effect the other way counts as inactive or inconclusive.

SMILES	DT40 TDP1 no CPT	TGFb SMAD3 inh	HepG2 viability	ATXN2 expr inh	S2 tox	DT40 TDP1 CPT
Cn1cc(-c2cc3n(n2)CCC(=O)N3CCCC(=O)NCc2ccc(F)cc2)c2ccccc21	?	–	–	–	–	16.4µM
C[C@@]12CCC3[C@@](CCC4[C@@]3(C)CCC[C@@]4(C)C(=O)NCc3ccccc3)(CC1=O)C2 (some centres undefined)	18µM	?	–	–	–	?
CC(C)[C@@H]1[C@H]2CC[C@H](C2)[C@H]1N	–	·	·	·	·	–
CCOC(=O)C1CCC(CN(Cc2ccc(OC)cc2)S(=O)(=O)c2ccc(F)c(C(=O)Nc3cc(Cl)ccc3OC)c2)CC1 (centres undefined)	–	–	–	–	–	–
O=C(CCc1nc2ccccc2c(=O)[nH]1)OCC(=O)N1CCc2ccccc21	–	?	–	–	–	–
CC(C)CNCC(=O)N1c2ccccc2Sc2ccccc21	?	–	–	–	–	16µM
CN(CC(=O)Nc1ccccc1-c1ccccc1)Cc1ccccc1Cl	?	?	–	–	–	?
CC1=C(C(=O)OC(C)C)C(c2ccco2)NC(=O)N1 (centres undefined)	–	–	–	–	–	–
CCOc1ccccc1Nc1nc2ccccc2n1C(C)C	?	–	–	–	–	?
COc1cc(NC(=O)CSc2nnnn2C2CCCC2)cc(OC)c1	–	–	–	–	–	–
Cc1nnc2ccc(N3CCN(C(=O)c4ccccc4)CC3)nn12	–	–	–	–	–	–
COc1ccc(NC(=O)c2ccc(-c3nc(CSc4ccc(C)cc4)c(C)o3)cc2)cc1Cl	?	?	–	–	?	?
Nc1nc2ccccc2n1CCOc1ccccc1Cl	26µM	?	–	–	?	?
Cc1cccc(C)c1OCC(=O)NCC1(N2CCOCC2)CCCCC1	?	?	–	·	·	16.4µM
COc1ccc(-c2cc(C3C4C=CCCC4(C)C(=O)N3Cc3ccccc3)ccc2F)cc1 (centres undefined)	·	11.2µM	–	·	·	·
NCCCN(Cc1ccccc1)c1ccc(Br)cn1	?	·	·	·	·	11.2µM
CCOc1ccc(NC(=S)c2ccncc2)cc1	?	–	–	–	–	?
CN(C)CCNC(=O)c1c(NC(=O)c2ccccc2)sc2c1CCCC2	26µM	?	–	·	?	?
CCN(C)C1CN(Cc2cn(CCCOC)nn2)S(=O)(=O)C1 (centres undefined)	–	·	·	–	–	–
CCN(CC)c1ccc(/C=C/c2ccncc2)cc1	0.316µM	–	–	·	·	0.178µM
COCCCC1CCN(C(=O)c2cc(COc3ccc(C)nc3)on2)CC1	10µM	–	–	–	–	18µM
Cc1ccc(NC(=O)C2CCCN(S(=O)(=O)c3c(C)noc3C)C2)c(Br)c1 (centres undefined)	?	–	–	–	–	20.6µM
Cc1ccc(C)c(OCCC(=O)OCC(=O)Nc2cc(S(=O)(=O)N3CCCCC3)ccc2C)c1	–	–	–	–	–	–
Cc1nn(C)c(C(=O)NNC(=O)NC2CCCCC2)c1Cl	–	–	–	–	–	–
O=C(c1noc2c1CCCCC2)N1CCN(C(c2ccccc2)c2ccccc2)CC1	20.6µM	–	–	–	–	13µM
COc1ccc2ccccc2c1/C=N/NC(=O)c1ccc(C)nc1	?	–	–	·	–	–
